According to PubChem BioAssay (Tox21):
Several values for one entry are separate records, joined by “and”; a condition that tells them apart may be missing. Equal entries are not always repeated. Results filed as inconclusive are left out. The source holds several records for some structures; these can differ, active in one and inactive in another. Activity calls are given as the source filed them. Unless noted, the call rests on the fitted dose curve; in most records, active means well fitted curve in the direction sought with a large enough effect in the repeat runs; inconclusive means weak or mixed curves; inactive means no such curve, though single readings can be large; an effect the other way counts as inactive or inconclusive.

Legend:
[1] = target: Nuclear receptor subfamily 1 group I member 3 (Homo sapiens) (UniProt Q14994); experiment: qHTS assay to identify small molecule agonists of the constitutive androstane receptor (CAR) signaling pathway (AID 1224839); further: nearly all actives have a fitted effect of over 15% in size; further: potency means the concentration at half of the fitted maximal effect
Nuclear receptor subfamily 1 group I member 3 (Homo sapiens), sequence (Q14994 whole entry, looked up): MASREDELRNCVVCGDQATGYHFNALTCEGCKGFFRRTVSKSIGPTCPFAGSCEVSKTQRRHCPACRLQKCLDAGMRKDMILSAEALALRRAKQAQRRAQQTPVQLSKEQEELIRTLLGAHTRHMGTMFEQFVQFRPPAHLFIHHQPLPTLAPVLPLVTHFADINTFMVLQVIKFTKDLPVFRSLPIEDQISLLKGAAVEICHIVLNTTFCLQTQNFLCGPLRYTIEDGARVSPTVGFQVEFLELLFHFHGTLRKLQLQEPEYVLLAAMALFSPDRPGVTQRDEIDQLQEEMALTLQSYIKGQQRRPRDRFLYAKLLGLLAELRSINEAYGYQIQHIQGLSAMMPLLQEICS
Method in brief: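 Stable hCAR/CYP2B6-2.2kb HepG2 line in DMEM with 10% FBS; compounds (15 concentrations) and 0.75 uM PK11195 final, 24 h at 37 C/5% CO2, then ONE-Glo luminescence after 30 min.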

[2] = qHTS assay to identify small molecule agonists of the hypoxia (HIF-1) signaling pathway - cell viability counter screen (AID 1224844; calls by dose curve; further: nearly all actives have a fitted effect of over 50% in size)
Method in brief: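 HRE-bla ME-180; 0.5% dFBS; cpd 17 h, 37C, 5% CO2; CellTiter-Glo lum., 30 min RT, post-FRET read, same wells.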

[3] = qHTS RealTime-Glo MT Cell Viability Assay in HepG2 cells - 8 hour (AID 1224873); further: nearly all actives have a fitted effect of over 55% in size
Method in brief: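 HepG2 cells (600/well) mixed with RealTime-Glo MT reagent, settled 5 h at 37 C/5% CO2 before compound addition. Nonlytic NanoLuc luminescence from viable-cell prosubstrate reduction read repeatedly during 40 h treatment at 37 C.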

[4] = A CellTox Green Cytotoxicity Assay to monitor cytotoxicity in HEK293 cells - 24 hour (AID 1224875); further: nearly all actives have a fitted effect of over 45% in size; further: potency means the concentration at half of the fitted maximal effect
Method in brief: (§1)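 Tox21 screen in HEK293: membrane-impermeant cyanine dye fluoresces on binding dead-cell DNA; compound pinned 5 h post-seeding, plates held at 37 C, signal read repeatedly through 40 h.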

[5] = A CellTox Green Cytotoxicity Assay to monitor cytotoxicity in HEK293 cells - 32 hour (AID 1224881); further: nearly all actives have a fitted effect of over 40% in size; further: potency means the concentration at half of the fitted maximal effect
Method in brief: as §1

[6] = qHTS assay to identify small molecule antagonists of the estrogen receptor beta (ER-beta) signaling pathway - cell viability counter screen (AID 1259382); further: nearly all actives have a fitted effect of over 55% in size; further: potency means the concentration at half of the fitted maximal effect
Method in brief: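 Readout: luminescence, CellTiter-Glo, same wells as bla assay. System: ER-beta-UAS-bla GripTite HEK293T, 2% charcoal-stripped FBS. Exposure: compounds plus 1nM 17-beta-estradiol, 16 hr, 37C.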

[7] = target: Thyrotropin receptor (Homo sapiens) (UniProt P16473); experiment: qHTS assay to identify small molecule antagonists of the thyroid stimulating hormone receptor (TSHR) signaling pathway (AID 1259385; calls by dose curve; further: nearly all actives have a fitted effect of over 20% in size)
Thyrotropin receptor (Homo sapiens), sequence (P16473 whole entry, looked up): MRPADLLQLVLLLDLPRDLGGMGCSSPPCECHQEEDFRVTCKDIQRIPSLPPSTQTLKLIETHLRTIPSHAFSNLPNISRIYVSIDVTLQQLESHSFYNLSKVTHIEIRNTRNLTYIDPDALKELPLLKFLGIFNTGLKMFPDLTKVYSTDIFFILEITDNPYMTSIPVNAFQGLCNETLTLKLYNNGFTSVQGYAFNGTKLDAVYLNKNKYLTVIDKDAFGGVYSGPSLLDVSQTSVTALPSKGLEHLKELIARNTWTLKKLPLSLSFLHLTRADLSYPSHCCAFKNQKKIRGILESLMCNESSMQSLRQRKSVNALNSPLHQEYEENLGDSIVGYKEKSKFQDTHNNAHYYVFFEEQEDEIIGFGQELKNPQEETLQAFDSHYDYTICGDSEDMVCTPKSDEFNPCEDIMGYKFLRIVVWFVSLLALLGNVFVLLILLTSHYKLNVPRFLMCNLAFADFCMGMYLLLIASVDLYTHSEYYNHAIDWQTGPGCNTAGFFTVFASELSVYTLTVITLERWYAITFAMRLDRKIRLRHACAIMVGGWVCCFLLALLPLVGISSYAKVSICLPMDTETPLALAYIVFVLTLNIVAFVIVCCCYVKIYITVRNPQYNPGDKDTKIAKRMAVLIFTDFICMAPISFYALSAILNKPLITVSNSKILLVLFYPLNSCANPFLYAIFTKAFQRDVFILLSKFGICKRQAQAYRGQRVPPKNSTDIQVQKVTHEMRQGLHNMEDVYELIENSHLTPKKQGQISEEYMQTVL
Method in brief: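 TSHR-HEK293 cells (800/well) plated 18 h, then compounds with Ro20-1724 and TSH at 1.5 ng/mL final, 30 min at room temperature. cAMP quantified by HTRF (cAMP-d2/anti-cAMP-cryptate, 1 h); 15 concentrations in triplicate.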

[8] = qHTS assay to identify small molecule antagonists of the progesterone receptor (PR) signaling pathway - cell viability counter screen (AID 1346798); further: nearly all actives have a fitted effect of over 50% in size; further: potency means the concentration at half of the fitted maximal effect
Method in brief: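 Viability was determined by ATP-based luminescence (CellTiter-Glo) in PR-UAS-bla HEK293T cells cultured in 2% charcoal-stripped serum and incubated 16 hr with compounds under R5020 stimulation.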

[9] = target: Thyrotropin-releasing hormone receptor (Homo sapiens) (UniProt P34981); experiment: qHTS assay to identify small molecule agonists of the thyrotropin-releasing hormone receptor (TRHR) signaling pathway (AID 1346891; calls by dose curve;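 further: HEK293 cells expressing TRHR with calcium dye readout; series mostly up to about 58 µM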)
Thyrotropin-releasing hormone receptor (Homo sapiens), sequence (P34981 whole entry, looked up): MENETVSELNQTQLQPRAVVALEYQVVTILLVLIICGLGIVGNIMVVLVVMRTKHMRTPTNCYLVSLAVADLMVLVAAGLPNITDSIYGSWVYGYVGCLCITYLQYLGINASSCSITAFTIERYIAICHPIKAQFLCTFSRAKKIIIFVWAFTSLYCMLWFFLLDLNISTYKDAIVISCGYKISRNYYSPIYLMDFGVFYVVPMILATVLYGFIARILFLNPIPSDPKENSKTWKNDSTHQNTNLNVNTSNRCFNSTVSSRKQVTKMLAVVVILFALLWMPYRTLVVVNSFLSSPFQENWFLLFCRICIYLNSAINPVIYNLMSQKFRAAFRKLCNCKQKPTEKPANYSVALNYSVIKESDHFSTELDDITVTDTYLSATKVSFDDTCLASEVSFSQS
Method in brief: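 Kinetic fluorescence (3 min, 1 s intervals) reported intracellular calcium after compound transfer onto TRHR-Hek293 cells pre-loaded with dye for 2 h at 37 °C.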

[10] = qHTS assay to identify small molecule agonists of the RXR signaling pathway - cell viability counter screen (AID 1159529); further: nearly all actives have a fitted effect of over 50% in size; further: potency means the concentration at half of the fitted maximal effect
Method in brief: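 Tox21 10K compounds were tested for cytotoxicity against GeneBLAzer RXR-alpha HEK 293T cells grown in 2% charcoal-stripped FBS. Exposure lasted 16 hr at 37 C, 5% CO2; viability read by CellTiter-Glo luminescence.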

[11] = qHTS assay to identify small molecule antagonists of the estrogen related receptor signaling pathway with the pleiotropic PPARgamma coactivator (PGC) from Tox21 10K library - cell viability counter screen (AID 1224840; active means well fitted cell-killing curve with a large enough effect in the repeat runs, not every such curve was filed as active; further: nearly all actives have a fitted effect of over 40% in size; further: potency means the concentration at half of the fitted maximal effect)
Method in brief: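 Seeded PGC/ERR cells (2,000/well, 6 h, 37 C/5% CO2) get compound by pin tool; 17.5 h incubation at 37 C; CellTiter-Fluor added, 30 min, fluorescence measured.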

[12] = qHTS assay to identify small molecule agonists of H2AX - cell viability counter screen (AID 1224847; calls by dose curve; further: nearly all actives have a fitted effect of over 30% in size; further: potency means the concentration at half of the fitted maximal effect)
Method in brief: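 Viability of CHO-K1 (wild type) cells after 3 hr compound exposure was measured by CellTiter-Glo luminescence.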

[13] = qHTS assay to identify small molecule agonists of the androgen receptor (AR) signaling pathway in the presence of an antagonist - cell viability counter screen (AID 1259379); further: nearly all actives have a fitted effect of over 25% in size; further: potency means the concentration at half of the fitted maximal effect
Method in brief: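 MDA-kb2 viability measured by CellTiter-Fluor fluorescence in the same wells as the luciferase signal; nilutamide 3.0uM final; 15-point compound titration; 16 hr at 37C.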

[14] = Caspase-3/7 induction in CHO-K1 cells by small molecules, qHTS cell viability counter screen (AID 1346979); further: nearly all actives have a fitted effect of over 35% in size; further: potency means the concentration at half of the fitted maximal effect
Method in brief: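 Seeding: 1,500 CHO-K1 cells/well. Rest: 5hr, 37C. Treatment: compounds in DMSO, 16hr. Read: CellTiter-Fluor, 1hr, fluorescence.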

[15] = target: Cytochrome P450 2D6 (Homo sapiens) (UniProt P10635); experiment: Cytochrome P450 Family 2 Subfamily D Member 6 (CYP2D6) small molecule antagonists: luciferase reporter qHTS assay (AID 1671196); further: nearly all actives have a fitted effect of over 50% in size; further: potency means the concentration at half of the fitted maximal effect
Cytochrome P450 2D6 (Homo sapiens), sequence (P10635 whole entry, looked up): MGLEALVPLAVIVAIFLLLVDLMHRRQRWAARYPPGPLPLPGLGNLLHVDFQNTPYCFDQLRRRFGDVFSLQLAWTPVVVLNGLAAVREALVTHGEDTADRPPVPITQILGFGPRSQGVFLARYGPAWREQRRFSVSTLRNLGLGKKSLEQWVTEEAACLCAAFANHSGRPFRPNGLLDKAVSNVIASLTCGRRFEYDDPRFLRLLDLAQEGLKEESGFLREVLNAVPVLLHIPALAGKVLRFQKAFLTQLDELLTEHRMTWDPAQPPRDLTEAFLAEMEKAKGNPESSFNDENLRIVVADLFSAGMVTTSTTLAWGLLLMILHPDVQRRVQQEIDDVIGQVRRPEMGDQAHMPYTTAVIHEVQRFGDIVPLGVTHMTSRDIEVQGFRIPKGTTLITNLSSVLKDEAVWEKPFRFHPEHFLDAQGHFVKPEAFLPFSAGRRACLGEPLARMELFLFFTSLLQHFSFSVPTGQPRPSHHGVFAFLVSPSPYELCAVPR
Method in brief: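 Chemicals tested for interference with CYP2D6 activity; proluciferin substrate, NADPH regeneration, 1 h at room temperature, luminescent detection.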

[16] = qHTS assay to test for compound auto fluorescence at 535 nm (green) in HepG2 cells (AID 720675)
[17] = qHTS assay to test for compound auto fluorescence at 590 nm (red) in HEK293 cells (AID 720679)
Method in brief: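 Using HEK293 cells at 2,000 per well, the screen added 23 nL of each compound after cell attachment and incubated overnight (37C, 5% CO2). The plate reader then captured red-label fluorescence, Ex/Em 540/590nm.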

[18] = qHTS assay to test for compound auto fluorescence at 535 nm (green) in HEK293 cell free culture (AID 720682)
Method in brief: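 Intrinsic compound fluorescence is measured in culture medium containing 10% FBS, with excitation at 485 nm and detection at 535 nm, referenced to fluorescein.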

[19] = qHTS assay to identify small molecule agonists of the estrogen receptor beta (ER-beta) signaling pathway - cell viability counter screen (AID 1259380); further: potency means the concentration at half of the fitted maximal effect; nearly all actives have a fitted effect of over 30% in size
Method in brief: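 Measured: luminescence from CellTiter-Glo after 30 min at room temperature, added to wells already read for the LiveBLAzer FRET reporter (2 hr substrate); ER-beta-UAS-bla HEK293T cells had 16 hr compound treatment at 37C, 5% CO2.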

[20] = qHTS RealTime-Glo MT Cell Viability Assay in HEK293 cells - 16 hour (AID 1224872); further: nearly all actives have a fitted effect of over 50% in size; further: potency means the concentration at half of the fitted maximal effect
Method in brief: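 Reads taken at 0, 8, 16, 24, 32 and 40 h from the same wells. HEK293 cells (600/well) carried RealTime-Glo reagents from seeding, with compound added after a 5 h settle at 37 C.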

Measured: Potency

OC(Cc1ccccc1Cl)(Cn1[nH]cnc1=S)C1(Cl)CC1 (configuration not stated)
inactive: [1] | [2] | [3] | [4] | [5] | [6] | [7] | [8] | [9]

CNC(=O)Oc1cc(C)c(SC)c(C)c1
active: [1] 61.1 µM | [4] 21.9 µM | [14] 54.5 µM
not listed: [2] | [5] | [16] | [17] | [18] | [19] | [20]
inactive: all other assays above

CC(C)(C)c1cc(C(C)(C)C)c(O)c(C(C)(C)C)c1
active: [1] 8.63 µM

O=C(Nc1ccccc1-c1ccc(Cl)cc1)c1cccnc1Cl
active: [19] 14.5 µM | [15] 30.4 µM
inactive: [16] | [17] | [18] | [11] | [3] | [13] | [9]

Nc1ccc([N+](=O)[O-])cc1
active: [11] 30.6 µM | [12] 101 µM | [20] 21.9 µM | [4] 49 µM | [5] 38.9 µM | [13] 30.6 µM | [19] 27.3 µM | [8] 8.63 µM | [14] 43.3 µM | [15] 50.2 µM
inactive: [16] | [17] | [18] | [3]

CN1CSC(=S)N(C)C1
active: [10] 10.9 µM and 8.69 µM | [11] 5.42 µM and 6.09 µM | [12] 56.4 µM | [20] 15.4 µM | [5] 6.13 µM and 9.75 µM | [19] 4.31 µM and 9.66 µM | [6] 9.64 µM and 8.61 µM | [8] 27.2 µM and 21.6 µM | [14] 1.36 µM and 7.67 µM
27.2 µM (active) and inactive: [13]
not listed: [2]
inactive: all other assays above

OCC(c1ccc(Cl)cc1)c1ccc(Cl)cc1
active: [10] 54.9 µM | [12] 89.8 µM | [20] 30.9 µM | [4] 24.5 µM | [5] 38.9 µM | [19] 54.5 µM
inactive: [16] | [17] | [18] | [13] | [7] | [9] | [15]

O=[N+]([O-])c1c(Cl)c(Cl)cc(Cl)c1Cl
active: [4] 49 µM | [5] 43.6 µM | [15] 35.6 µM
not listed: [1] | [7] | [9] | [10] | [12] | [19]
inactive: all other assays above
